Test results from the supplement of paper PMC10849652.
About 8,800 targets were measured; listed, in parts, are those with a hit and a random draw of the rest. About 0.5% of all pairs of compound and target were hits.

What was measured:
Experiment in all cases: log2 fold change, soluble protein after heating vs DMSO (PISA); higher = thermal stabilisation; K562 lysate, 10 uM; active = over 0.2 and 3.5 SD of the protein, either way, in both replicates (recomputed)
[1] = compound: CN1CC[C@H](c2c(O)cc(O)c3c(=O)cc(-c4ccccc4Cl)oc23)[C@H](O)C1 [alvocidib]
How it was run: (§1)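 To prepare the extract, K562 pellets were dounce-homogenised in PBS pH 7.4 with 1 mM MgCl2, giving crude material at 1 mg/mL protein. This was treated with 10 μM compound for 30 min, then heated in aliquots for 3 min over 48°C-58°C before pooling and addition of NP-40 to 0.5% at 4°C. Centrifugation at 21,000xg for 90 min left soluble protein in the supernatant, which TMTpro 16plex LC-MS/MS quantified with equalised channel sums. Results are log-two fold changes in thermal stability compared with solvent controls, from duplicates.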

[2] = compound: CN1CCc2c(c3ccccc3n2Cc2ccc(C(=O)NO)cc2)C1 [Tubastatin A]
How it was run: as §1

[3] = compound: CNC(=O)C1=CC=CC=C1NC2=NC(=NC=C2Cl)NC3=C(C=C(C=C3)N4CCOCC4)OC
How it was run: as §1

[4] = compound: CNC(=O)c1ccc(Nc2ncc(C(F)(F)F)c(NCc3nccnc3N(C)S(C)(=O)=O)n2)cc1 [defactinib]
How it was run: as §1

[5] = compound: CNc1nc(-c2ccc3c(N)n[nH]c3c2)cc(N2C[C@@H](C(=O)NC3CCCCC3)CC[C@H]2C)n1
How it was run: as §1

[6] = compound: COC(=O)N[C@@H](C)CNc1nccc(-c2cn(C(C)C)nc2-c2cc(Cl)cc(NS(C)(=O)=O)c2F)n1 [encorafenib]
How it was run: as §1

[7] = compound: COC(=O)[C@H](CCSC)NC(=O)C1=C(C=C(C=C1)NC[C@H](CS)N)C2=CC=CC=C2
How it was run: as §1

[8] = compound: COc1cc(Nc2ncc3c(n2)-c2ccc(Cl)cc2C(c2c(F)cccc2OC)=NC3)ccc1C(=O)O [alisertib]
How it was run: as §1

[9] = compound: COc1cc2nc(-c3cc(F)ccc3O)nc(N[C@@H]3CNC[C@H]3C(C)(C)O)c2cc1OC
How it was run: as §1

[10] = compound: COc1cc2ncnc(Nc3ccc(F)c(Cl)c3)c2cc1OCCCN1CCOCC1 [gefitinib]
How it was run: as §1

[11] = compound: CS(=O)(=O)CCNCc1ccc(-c2ccc3ncnc(Nc4ccc(OCc5cccc(F)c5)c(Cl)c4)c3c2)o1 [lapatinib]
How it was run: as §1

[12] = compound: CS(=O)(=O)N1CCN(Cc2cc3nc(-c4cccc5[nH]ncc45)nc(N4CCOCC4)c3s2)CC1 [pictilisib]
How it was run: as §1

[13] = compound: C[C@@H](Oc1cc(-c2cnn(C3CCNCC3)c2)cnc1N)c1c(Cl)ccc(F)c1Cl [crizotinib]
How it was run: as §1

[14] = compound: C[C@H](C1=CC=C(C=C1)C(=O)NC2=C3C=CNC3=NC=C2)N
How it was run: as §1

[15] = compound: C[C@H](Nc1ncnc2nc[nH]c12)c1cc2cccc(Cl)c2c(=O)n1-c1ccccc1 [duvelisib]
How it was run: as §1

[16] = compound: Cc1cc(Nc2cc(CN3CCOCC3)c3nc(C)c(Cc4ccc(Cl)cc4F)n3n2)n[nH]1 [gandotinib]
How it was run: as §1

[17] = compound: Cc1cc(Nc2cc(N3CCN(C)CC3)nc(Sc3ccc(NC(=O)C4CC4)cc3)n2)n[nH]1 [tozasertib]
How it was run: as §1

[18] = compound: Cc1ccc(-n2nc(C(C)(C)C)cc2NC(=O)Nc2ccc(OCCN3CCOCC3)c3ccccc23)cc1 [doramapimod]
How it was run: as §1

[19] = compound: Cc1ccc(NC(=O)c2ccc(CN3CC[C@H](N(C)C)C3)c(C(F)(F)F)c2)cc1Nc1nccc(-c2cncnc2)n1 [bafetinib]
How it was run: as §1

[20] = compound: Cc1cccc(CC(=O)N2CCc3c2ccc(-c2cn(C)c4ncnc(N)c24)c3F)n1
How it was run: as §1

Measured: log2 fold change

ENGASE (UniProt Q8NFI3)
Chain of UniProt Q8NFI3 (Q8NFI3 whole entry, looked up): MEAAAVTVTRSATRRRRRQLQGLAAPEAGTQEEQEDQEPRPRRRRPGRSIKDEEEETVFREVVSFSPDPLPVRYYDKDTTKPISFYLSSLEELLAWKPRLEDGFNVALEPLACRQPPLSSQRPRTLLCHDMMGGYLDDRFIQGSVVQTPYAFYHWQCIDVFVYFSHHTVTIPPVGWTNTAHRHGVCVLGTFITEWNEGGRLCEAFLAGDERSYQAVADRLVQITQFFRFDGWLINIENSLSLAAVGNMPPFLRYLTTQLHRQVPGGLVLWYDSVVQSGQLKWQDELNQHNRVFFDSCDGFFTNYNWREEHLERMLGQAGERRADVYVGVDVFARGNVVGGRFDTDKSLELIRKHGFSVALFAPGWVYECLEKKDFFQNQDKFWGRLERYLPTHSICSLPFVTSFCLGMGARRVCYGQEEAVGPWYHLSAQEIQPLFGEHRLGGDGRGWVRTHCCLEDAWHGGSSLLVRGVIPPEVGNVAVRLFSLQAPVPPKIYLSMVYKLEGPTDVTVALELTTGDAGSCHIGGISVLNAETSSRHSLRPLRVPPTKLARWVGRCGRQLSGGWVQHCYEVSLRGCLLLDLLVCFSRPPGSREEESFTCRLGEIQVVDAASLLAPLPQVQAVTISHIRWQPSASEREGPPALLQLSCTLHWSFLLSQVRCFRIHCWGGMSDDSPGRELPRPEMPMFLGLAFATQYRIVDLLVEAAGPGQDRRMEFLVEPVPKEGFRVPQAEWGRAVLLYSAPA
inactive: [1] -0.144 | [2] -0.02 | [3] 0.043 | [4] -0.011 | [5] 0.02 | [6] 0.018 | [7] -0.056 | [8] 0.025 | [9] -0.015 | [10] 0.018 | [11] -0.02 | [12] 0 | [13] 0.011 | [14] -0.048 | [15] -0.025 | [16] 0.116 | [17] 0.051 | [18] 0.033 | [19] 0.003 | [20] 0.148

EEF1A1, A0A087WVQ9
inactive: [1] -0.005 | [2] -0.102 | [3] 0.042 | [4] 0.062 | [5] 0.071 | [6] 0.011 | [7] 0.115 | [8] -0.073 | [9] 0.026 | [10] -0.054 | [11] 0.028 | [12] -0.038 | [13] -0.02 | [14] 0.07 | [15] -0.021 | [16] 0.017 | [17] -0.08 | [18] -0.069 | [19] 0.068 | [20] -0.129

EHD2 (UniProt Q9NZN4)
inactive: [1] -0.012 | [2] -0.051 | [3] 0.055 | [4] 0.032 | [5] -0.037 | [6] 0.001 | [7] 0.246 | [8] -0.015 | [9] 0.071 | [10] -0.04 | [11] -0.047 | [12] -0.052 | [13] -0.033 | [14] 0.004 | [15] 0.026 | [16] -0.117 | [17] -0.004 | [18] 0.02 | [19] -0.063 | [20] 0.017

FAM83A (UniProt Q86UY5)
inactive: [1] -0.095 | [2] -0.039 | [3] 0.061 | [4] -0.055 | [5] 0.015 | [6] 0.02 | [7] 0.07 | [8] 0.02 | [9] -0.013 | [10] 0.017 | [11] 0.012 | [12] 0.021 | [13] 0.086 | [14] -0.142 | [15] -0.047 | [16] 0.155 | [17] -0.013 | [18] 0.195 | [19] -0.053 | [20] 0.056

GAPVD1 isoform 6 (UniProt Q14C86)
Chain of UniProt Q14C86 (Q14C86 whole entry, looked up): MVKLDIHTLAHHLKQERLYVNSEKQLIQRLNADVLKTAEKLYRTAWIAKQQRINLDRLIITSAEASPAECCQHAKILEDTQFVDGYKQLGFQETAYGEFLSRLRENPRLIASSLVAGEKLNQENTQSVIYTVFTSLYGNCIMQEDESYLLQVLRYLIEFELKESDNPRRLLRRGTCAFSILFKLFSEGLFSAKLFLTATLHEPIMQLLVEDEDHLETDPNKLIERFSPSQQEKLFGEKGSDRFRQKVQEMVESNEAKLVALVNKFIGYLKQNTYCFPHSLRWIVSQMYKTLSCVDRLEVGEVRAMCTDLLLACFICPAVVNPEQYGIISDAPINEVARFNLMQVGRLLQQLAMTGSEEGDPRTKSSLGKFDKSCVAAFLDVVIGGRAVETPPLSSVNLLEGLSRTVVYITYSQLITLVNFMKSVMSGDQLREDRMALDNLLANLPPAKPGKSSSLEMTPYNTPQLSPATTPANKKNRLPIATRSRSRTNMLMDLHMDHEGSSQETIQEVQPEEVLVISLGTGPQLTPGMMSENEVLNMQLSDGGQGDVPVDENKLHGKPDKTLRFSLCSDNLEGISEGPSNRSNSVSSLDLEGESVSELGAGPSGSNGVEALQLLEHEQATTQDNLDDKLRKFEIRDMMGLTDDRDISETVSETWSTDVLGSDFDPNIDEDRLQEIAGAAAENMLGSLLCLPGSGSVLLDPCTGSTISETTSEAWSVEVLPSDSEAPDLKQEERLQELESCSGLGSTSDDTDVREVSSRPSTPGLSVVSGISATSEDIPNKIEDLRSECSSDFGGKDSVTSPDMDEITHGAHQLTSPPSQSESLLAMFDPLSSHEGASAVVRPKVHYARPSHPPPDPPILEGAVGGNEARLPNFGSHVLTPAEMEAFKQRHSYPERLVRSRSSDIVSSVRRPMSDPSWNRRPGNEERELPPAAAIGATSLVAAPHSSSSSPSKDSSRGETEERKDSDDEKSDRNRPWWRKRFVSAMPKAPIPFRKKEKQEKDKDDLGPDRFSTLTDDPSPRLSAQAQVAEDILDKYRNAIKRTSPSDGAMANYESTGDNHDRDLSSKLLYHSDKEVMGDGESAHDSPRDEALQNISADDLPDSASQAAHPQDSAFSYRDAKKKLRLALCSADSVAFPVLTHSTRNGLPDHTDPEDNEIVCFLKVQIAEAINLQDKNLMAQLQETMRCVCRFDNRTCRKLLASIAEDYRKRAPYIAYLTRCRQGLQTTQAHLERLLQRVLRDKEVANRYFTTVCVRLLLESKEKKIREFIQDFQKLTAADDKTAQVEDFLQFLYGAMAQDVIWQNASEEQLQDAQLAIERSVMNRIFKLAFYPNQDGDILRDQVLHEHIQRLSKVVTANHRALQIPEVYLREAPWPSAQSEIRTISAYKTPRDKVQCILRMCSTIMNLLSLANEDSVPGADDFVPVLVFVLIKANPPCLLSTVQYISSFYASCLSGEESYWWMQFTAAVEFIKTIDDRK
inactive: [1] 0.01 | [2] -0.112 | [3] 0.015 | [4] 0.018 | [5] -0.04 | [6] 0.014 | [7] 0.097 | [8] 0.005 | [9] -0.017 | [10] -0.012 | [11] 0 | [12] -0.017 | [13] -0.023 | [14] 0.054 | [15] 0.011 | [16] -0.088 | [17] -0.002 | [18] 0.025 | [19] -0.022 | [20] -0.018

EIF2D (UniProt P41214)
inactive: [1] 0.017 | [2] -0.083 | [3] 0.003 | [4] 0.033 | [5] -0.024 | [6] -0.014 | [7] 0.164 | [8] 0.013 | [9] -0.018 | [10] -0.031 | [11] -0.002 | [12] -0.014 | [13] -0.067 | [14] 0.024 | [15] 0.022 | [16] -0.084 | [17] 0.029 | [18] 0.032 | [19] -0.063 | [20] -0.01

FANCI (UniProt Q9NVI1)
Chain of UniProt Q9NVI1 (Q9NVI1 whole entry, looked up): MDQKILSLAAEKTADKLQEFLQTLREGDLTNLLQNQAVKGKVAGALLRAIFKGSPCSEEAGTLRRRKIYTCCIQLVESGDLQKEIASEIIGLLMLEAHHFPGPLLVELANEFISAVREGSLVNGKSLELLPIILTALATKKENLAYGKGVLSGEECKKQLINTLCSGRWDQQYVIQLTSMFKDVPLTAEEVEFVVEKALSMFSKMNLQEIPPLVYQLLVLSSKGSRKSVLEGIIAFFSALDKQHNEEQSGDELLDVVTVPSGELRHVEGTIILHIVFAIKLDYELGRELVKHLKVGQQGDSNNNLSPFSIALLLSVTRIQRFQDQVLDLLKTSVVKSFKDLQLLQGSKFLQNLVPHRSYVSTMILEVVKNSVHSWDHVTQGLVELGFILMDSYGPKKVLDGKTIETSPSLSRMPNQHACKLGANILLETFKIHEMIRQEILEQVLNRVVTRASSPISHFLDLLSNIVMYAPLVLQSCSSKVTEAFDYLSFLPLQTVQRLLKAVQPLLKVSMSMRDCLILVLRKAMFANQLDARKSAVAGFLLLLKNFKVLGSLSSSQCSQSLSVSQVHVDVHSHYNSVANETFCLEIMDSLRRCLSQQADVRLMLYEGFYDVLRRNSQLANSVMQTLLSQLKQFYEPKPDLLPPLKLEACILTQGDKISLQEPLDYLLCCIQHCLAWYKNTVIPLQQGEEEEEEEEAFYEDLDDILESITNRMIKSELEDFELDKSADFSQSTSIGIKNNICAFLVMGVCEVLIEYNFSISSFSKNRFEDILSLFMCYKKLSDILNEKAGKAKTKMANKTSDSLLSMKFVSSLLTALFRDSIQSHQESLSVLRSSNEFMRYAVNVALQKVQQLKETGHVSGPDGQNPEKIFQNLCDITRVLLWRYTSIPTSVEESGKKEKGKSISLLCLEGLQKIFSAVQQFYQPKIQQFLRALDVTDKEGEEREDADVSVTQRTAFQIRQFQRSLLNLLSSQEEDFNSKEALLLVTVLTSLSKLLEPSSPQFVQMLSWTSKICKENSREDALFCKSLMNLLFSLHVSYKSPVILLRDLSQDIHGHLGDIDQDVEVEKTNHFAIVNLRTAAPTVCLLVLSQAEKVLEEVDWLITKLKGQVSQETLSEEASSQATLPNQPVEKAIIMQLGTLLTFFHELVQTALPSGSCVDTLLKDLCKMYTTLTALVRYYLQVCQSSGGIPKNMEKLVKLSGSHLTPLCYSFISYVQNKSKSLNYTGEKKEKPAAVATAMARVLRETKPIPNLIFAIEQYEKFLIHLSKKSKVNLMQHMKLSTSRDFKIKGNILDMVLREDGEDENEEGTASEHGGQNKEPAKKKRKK
inactive: [1] 0.063 | [2] -0.097 | [3] 0.014 | [4] 0.01 | [5] -0.036 | [6] 0.002 | [7] 0.052 | [8] 0 | [9] 0.01 | [10] -0.002 | [11] -0.015 | [12] -0.034 | [13] -0.09 | [14] 0.06 | [15] 0.001 | [16] -0.199 | [17] 0.002 | [18] -0.003 | [19] -0.032 | [20] -0.011

FAU (UniProt E9PR30)
inactive: [1] 0.073 | [2] 0.02 | [3] -0.087 | [4] 0.003 | [5] 0.013 | [6] -0.04 | [7] 0.013 | [8] 0.035 | [9] -0.016 | [10] -0.044 | [11] -0.018 | [12] 0.02 | [13] -0.055 | [15] 0.047 | [16] -0.105 | [17] -0.027 | [18] 0.071 | [19] -0.019 | [20] -0.121
active: [14] 0.293

FECH isoform 2 (UniProt P22830)
inactive: [1] 0.028 | [2] -0.123 | [3] 0.485 | [4] -0.056 | [5] 0.664 | [6] -0.064 | [7] -0.091 | [8] -0.191 | [9] 0.225 | [10] 0.503 | [11] -0.099 | [12] 0.64 | [13] 0.027 | [14] -0.12 | [15] -0.022 | [16] 0.418 | [17] 0 | [18] -0.015 | [19] 0.557 | [20] -0.036

GAPDH (UniProt P04406)
Chain of UniProt P04406 (P04406 whole entry, looked up): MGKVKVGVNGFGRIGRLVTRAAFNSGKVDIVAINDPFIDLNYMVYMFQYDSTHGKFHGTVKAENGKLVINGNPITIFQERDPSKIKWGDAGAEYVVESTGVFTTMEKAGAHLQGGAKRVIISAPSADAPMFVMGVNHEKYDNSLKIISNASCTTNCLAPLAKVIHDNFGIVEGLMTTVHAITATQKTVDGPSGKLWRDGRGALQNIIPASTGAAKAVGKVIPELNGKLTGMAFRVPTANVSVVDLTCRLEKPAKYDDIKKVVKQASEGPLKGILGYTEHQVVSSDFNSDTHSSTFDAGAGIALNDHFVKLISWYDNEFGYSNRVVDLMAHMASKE
inactive: [1] 0.01 | [2] 0.046 | [3] 0 | [4] 0.012 | [5] 0.018 | [6] -0.045 | [7] -0.006 | [8] -0.039 | [9] -0.001 | [10] -0.026 | [11] 0.005 | [12] -0.024 | [13] 0.066 | [14] 0.043 | [15] 0.003 | [16] -0.002 | [17] -0.005 | [18] -0.031 | [19] 0.055 | [20] -0.082

EMC7 (UniProt Q9NPA0)
Chain of UniProt Q9NPA0 (Q9NPA0 whole entry, looked up): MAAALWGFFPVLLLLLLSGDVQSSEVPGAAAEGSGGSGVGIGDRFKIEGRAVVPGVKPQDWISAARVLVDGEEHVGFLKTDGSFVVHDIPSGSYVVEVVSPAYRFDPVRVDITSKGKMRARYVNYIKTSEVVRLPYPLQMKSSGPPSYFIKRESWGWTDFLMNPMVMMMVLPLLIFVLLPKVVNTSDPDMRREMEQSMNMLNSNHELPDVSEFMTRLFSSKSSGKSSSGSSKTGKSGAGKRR
active: [14] -0.353
inactive: [1] -0.146 | [2] 0.039 | [3] -0.037 | [4] 0.02 | [5] -0.008 | [6] 0.026 | [7] -0.058 | [8] 0.001 | [9] 0.017 | [10] -0.043 | [11] -0.03 | [12] 0.024 | [13] 0.012 | [15] -0.041 | [16] 0.077 | [17] 0.02 | [18] 0.011 | [19] -0.031 | [20] 0.174

FTSJ1 (UniProt Q9UET6)
Chain of UniProt Q9UET6 (Q9UET6 whole entry, looked up): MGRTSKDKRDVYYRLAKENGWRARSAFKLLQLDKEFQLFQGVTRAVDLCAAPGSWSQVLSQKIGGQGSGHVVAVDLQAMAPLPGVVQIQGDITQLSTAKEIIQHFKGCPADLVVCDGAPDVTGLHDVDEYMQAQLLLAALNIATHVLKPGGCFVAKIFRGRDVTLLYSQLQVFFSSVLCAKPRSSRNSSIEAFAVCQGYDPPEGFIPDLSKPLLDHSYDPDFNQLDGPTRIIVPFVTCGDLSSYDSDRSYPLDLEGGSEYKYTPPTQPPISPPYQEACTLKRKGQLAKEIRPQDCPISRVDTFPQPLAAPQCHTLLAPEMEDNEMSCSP
inactive: [1] 0.003 | [2] -0.038 | [3] 0.049 | [4] -0.021 | [5] -0.016 | [6] -0.025 | [7] 0.089 | [8] 0.004 | [9] 0.005 | [10] -0.001 | [11] 0.01 | [12] -0.002 | [13] -0.051 | [14] 0.051 | [15] -0.009 | [16] -0.088 | [17] -0.064 | [18] 0.03 | [19] 0.041 | [20] -0.052

FDFT1 (UniProt P37268)
inactive: [1] 0.002 | [2] -0.037 | [3] -0.033 | [4] -0.048 | [5] -0.018 | [6] 0.047 | [7] -0.155 | [8] 0.068 | [9] 0.018 | [10] 0.016 | [11] -0.037 | [12] -0.018 | [13] 0.062 | [14] -0.045 | [15] 0.19 | [16] 0.207 | [17] -0.004 | [18] 0 | [19] 0.018 | [20] 0.01

FNBP1L (UniProt Q5T0N5)
Chain of UniProt Q5T0N5 (Q5T0N5 whole entry, looked up): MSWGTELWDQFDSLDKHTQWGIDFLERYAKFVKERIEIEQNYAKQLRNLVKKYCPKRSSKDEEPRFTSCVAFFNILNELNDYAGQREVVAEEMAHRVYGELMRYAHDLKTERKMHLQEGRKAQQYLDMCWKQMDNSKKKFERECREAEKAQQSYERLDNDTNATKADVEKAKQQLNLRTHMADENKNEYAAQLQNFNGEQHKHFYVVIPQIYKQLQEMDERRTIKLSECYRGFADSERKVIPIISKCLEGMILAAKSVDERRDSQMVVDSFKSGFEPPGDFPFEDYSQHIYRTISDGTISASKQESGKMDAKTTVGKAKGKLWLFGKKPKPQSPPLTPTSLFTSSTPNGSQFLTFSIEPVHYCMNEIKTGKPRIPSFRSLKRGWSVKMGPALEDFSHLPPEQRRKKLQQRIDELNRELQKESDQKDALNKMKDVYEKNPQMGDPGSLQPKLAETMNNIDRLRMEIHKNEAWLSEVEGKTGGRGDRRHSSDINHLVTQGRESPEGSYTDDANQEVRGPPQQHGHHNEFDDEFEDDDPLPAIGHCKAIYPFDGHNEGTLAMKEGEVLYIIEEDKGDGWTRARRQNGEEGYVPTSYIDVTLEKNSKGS
inactive: [1] 0.04 | [2] -0.043 | [3] 0.023 | [4] -0.066 | [6] 0.045 | [7] 0.034 | [8] 0.005 | [9] -0.015 | [10] 0.099 | [11] 0.005 | [12] 0 | [13] -0.039 | [14] -0.023 | [15] -0.115 | [16] 0.002 | [17] -0.003 | [18] 0.113 | [19] -0.089 | [20] -0.026
active: [5] 0.357

FHOD1 (UniProt Q9Y613)
inactive: [1] -0.034 | [2] -0.129 | [3] 0.014 | [4] 0.033 | [5] 0.006 | [6] 0.021 | [7] 0.028 | [8] 0.011 | [9] 0.002 | [10] -0.013 | [11] -0.018 | [12] -0.011 | [13] -0.014 | [14] 0.017 | [15] -0.023 | [16] -0.141 | [17] 0.008 | [18] 0.045 | [19] -0.063 | [20] 0.035

FKBP8 isoform 2 (UniProt Q14318)
inactive: [1] 0.004 | [2] -0.123 | [3] 0.02 | [4] 0.024 | [5] -0.018 | [6] 0.009 | [7] 0.112 | [8] 0.027 | [9] 0.001 | [10] 0.01 | [11] -0.041 | [12] -0.036 | [13] -0.12 | [14] -0.035 | [15] 0.044 | [16] -0.021 | [17] -0.024 | [18] 0.064 | [19] -0.07 | [20] 0.013
